PubChem BioAssay

Experiments:
[1] = biological target: Tumor necrosis factor receptor superfamily member 10B (Homo sapiens) (UniProt O14763); assay: caspase-8 TRAIL sensitization, hit retest, confirmation, cell-based, NB7+caspase-8, with/without TRAIL, luminescence panel (AID 651596); settings: NB7 neuroblastoma + caspase-8, TRAIL sensitization, luminescence viability, with TRAIL, mean of runs, at 10 µM, stronger effect = higher value
[2] = as above; settings: NB7 neuroblastoma + caspase-8, without TRAIL, luminescence viability, without TRAIL, mean of runs, at 10 µM

Sequence of Tumor necrosis factor receptor superfamily member 10B (Homo sapiens) (O14763 whole entry, looked up): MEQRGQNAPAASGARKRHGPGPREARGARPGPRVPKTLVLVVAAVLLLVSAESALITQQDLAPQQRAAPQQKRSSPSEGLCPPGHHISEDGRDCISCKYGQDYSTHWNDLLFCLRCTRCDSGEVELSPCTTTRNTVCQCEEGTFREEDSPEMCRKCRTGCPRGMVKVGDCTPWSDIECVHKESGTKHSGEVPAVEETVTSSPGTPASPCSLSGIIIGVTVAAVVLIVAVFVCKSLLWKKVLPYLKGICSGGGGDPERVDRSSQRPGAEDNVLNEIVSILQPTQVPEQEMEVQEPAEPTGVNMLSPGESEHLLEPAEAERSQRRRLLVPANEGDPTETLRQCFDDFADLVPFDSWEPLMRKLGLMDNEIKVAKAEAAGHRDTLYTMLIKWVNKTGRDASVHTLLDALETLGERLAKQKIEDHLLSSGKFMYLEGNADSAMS

Compound	activity [1]	activity [2]
Cn1c(=N)n(CC(=O)c2ccc(F)cc2)c2ccccc21	75.8%	67.5%
Cc1cc(C)cc(NS(=O)(=O)c2ccc3c(c2)c(=O)n(C)c(=O)n3C)c1	79%	82.2%
CCOc1cc(NC(=O)CCl)c(OCC)cc1NC(=O)CCl	96.6%	98.5%
CCOc1ccc(C(C)=O)cc1COC(=O)c1cnc(Cl)c(Cl)c1	97.6%	79.1%
C=C1CC2(CC(c3ccccc3)OC(c3ccccc3)C2)OC1=O (stereo unspecified)	47%	73.1%
COc1ccc(N2Cc3ccccc3C2=O)cc1	67%	62.5%
Clc1ccc(CSc2nc3ccncc3[nH]2)cc1	96.8%	96.1%
O=C(NCCOc1ccccc1)c1cccc2c1C(=O)c1ccc(Cl)cc1S2(=O)=O	35.6%	54.2%
CCOC(=O)c1cnc(-n2nc(C)cc2C)nc1N(C)C	55.4%	52.1%
O=C(N/N=C/c1ccc[nH]1)c1ccc(COc2cccc3cccnc23)cc1	71.5%	90.3%
Cn1cnc([N+](=O)[O-])c1Sc1nc(N)nc2c1ncn2C1CC(O)C(CO)O1 (stereo unspecified)	68.8%	65.6%
CCOc1ccc2nc(NC(=O)c3cccc(N4C(=O)CCC4=O)c3)sc2c1	65.7%	81.5%
COc1cccc(NC(=O)c2cc3ccccc3o/c2=N\O)c1	65%	64.6%
CCC(=O)c1ccc(/C=C/c2nc3ccccc3n2C)o1	61.2%	54.8%
O=C(Nc1cccnc1Cl)c1ccc2c(Cl)c3c(nc2c1)CCC3	78.5%	78.4%
CCOc1cccc2cc(-c3nnc(NCc4ccco4)s3)c(=O)oc12	-11.9%	-7.67%
CC(=O)Oc1ccccc1/C=C/c1nc2ccccc2c(=O)o1	83.7%	84.8%
CC(O)CC(=O)OC[C@]12CC[C@H]3[C@@](C)(CC[C@H]4C(C)(C)CCC[C@]34C)[C@@H]1CC(C1=CC(=O)OC1O)O2 (stereo partly specified)	87.1%	93%
O=C(CCl)Nc1cccc(Oc2ccccc2)c1	97.7%	97.7%
CCC1=NN(C(=O)c2cccc(Br)c2)C(O)(c2ccc(Br)cc2)C1 (stereo unspecified)	19.9%	22.4%
C#CC(=O)N(c1cc(OC)ccc1OC)C(C(=O)NC1CCCC1)c1cccs1 (stereo unspecified)	98.2%	98.5%
N#Cc1c(/N=C/c2cccs2)sc2c1CCCCC2	65.7%	35.4%

Compound	activity [1]	activity [2]
O=C(Nc1ncc(Cc2ccccc2)s1)c1cccs1	74.1%	75%
CSCCC(NC(=O)c1ccc(Cl)c([N+](=O)[O-])c1)C(=O)N1CCN(C/C=C/c2ccccc2)CC1 (stereo unspecified)	36.3%	24.4%
C[C@@H](NC(=O)c1ncn2c1c(=O)[nH]c1ccc(Br)cc12)c1ccccc1	20.2%	13%
Cc1ccc(-c2cnn(-c3ccccc3)c2N)cc1	78.6%	77%
COc1ccc(C(=O)Nc2nc3ccccc3[nH]2)cc1	96.3%	95.1%
CCOC(=O)c1cc2c(C)n(-c3ccc(C)cc3)c(C)c2ccc1=O	74.9%	63.9%
Cc1ccnc(NC(=O)CCC2CCCCC2)c1	60.2%	46.5%
Cc1cccc(/C=C/c2nc3ccccc3c(=O)[nH]2)c1	61.5%	65%
O=C(NCc1ccccc1)c1c(Cl)nc(Cl)c(Cl)c1Cl	99.8%	99.9%
Cc1cc(C(=O)Nc2sc3c(c2C#N)CCC(C)C3)no1 (stereo unspecified)	58.6%	52.6%
O=C(c1cc(-c2ccc3c(c2)OCO3)on1)N1CCCCC1	53.4%	48.9%
CC(C)(C)OC(=O)NCc1ccc(NC(=O)c2nc[nH]c2C(=O)NCCCCNC(=O)c2[nH]cnc2C(=O)Nc2ccc(CNC(=O)OC(C)(C)C)cc2)cc1	95.1%	96.2%
CC(=C/c1ccccc1)/C=N/NC(=O)c1cccs1	56%	51.2%
CC1(C)N=C(N)N=C(N)N1c1cccc(CC(=O)Nc2ccccc2)c1	77.8%	85.3%
O=C(CC1SC(=O)N(Cc2cccc3ccccc23)C1=O)Nc1nccs1 (stereo unspecified)	33%	74.3%
O=C(Cn1ncc(Cl)c(Cl)c1=O)NC(=O)NC1CCCCC1	99.3%	99.3%
COc1cccc(/C=C/C(=O)NNC(=O)c2ccco2)c1OC	66.7%	62.8%
CCCCc1ccc(NC(=O)c2cnccn2)cc1	53.3%	45.1%
Cc1cc(=O)n2[nH]c(-c3ccc(F)cc3)nc2n1	44.8%	42.6%
N/C(=N\OC(=O)c1ccc(Cl)cc1)c1ccc(Cl)cc1	92.4%	76.8%
COc1ccccc1NC(CC(=O)c1ccccc1)C(=O)OCC(=O)c1ccc(Br)cc1 (stereo unspecified)	65.4%	57.2%
